Screening data: PubChem, several laboratories
Compounds with a hit are over-represented: about 3.9% of the library has one in this group of screens.
Autofluor counter: compound fluorescence in toxin protease inhibitor counterscreen; hit rate 3.1% among 360,000; fluorescence intensity (test concentration not listed); compound autofluorescence counterscreen, microsphere flow cytometry; hits give high values; in the data active means fluorescence intensity above about 16000; inconclusive means no clear call, values can overlap the other calls
BoNT-F LC inh: blocks Botulinum neurotoxin F light chain protease; inhibition, % at 10 µM; AID 588497; hit rate 0.22% among 360,000; Multiplex microsphere protease cleavage assay, flow cytometry; in the data active means inhibition above about 35%, passing the limit was not always enough; inconclusive means no clear call, values can overlap the other calls; further: plate controls were buffer without enzyme for full effect and enzyme alone for no effect
BoNT-A LC inh2: BoNT A light chain protease inhibition | multiplex microsphere protease substrate cleavage, flow cytometry | hit rate 0.17% among 360,000 | AID 588499 | inhibition, % at 10 µM; further: plate controls were buffer without enzyme for full effect and enzyme alone for no effect
Anthrax LF inh2: inhibitors of Bacillus anthracis lethal factor protease; P15917; multiplex microsphere protease cleavage assay, LF; inhibition, % at 10 µM; hit rate 0.12% among 360,000; AID 588501; further: plate controls were buffer without enzyme for full effect and enzyme alone for no effect
SARS 3CLpro inh: SARS-CoV 3CLpro protease inhibition; AID 1706; P0C6X7; hit rate 0.14% among 290,000; recombinant SARS-CoV 3CLpro, quenched FRET peptide cleavage; inhibition, % at 6 µM; in the data active means inhibition above about 12%
CCHF vOTU inh: CCHFV vOTU protease inhibition; Pep-AMC fluorescence; inhibition, % at 11.5 µM; hit rate 0.55% among 370,000; in the data active means inhibition above about 30%; further: 0% = vehicle wells with enzyme and 100% = no enzyme wells
The depositor's hits bear a star; ? = inconclusive; / = not tested or not shown. Unless noted, no stated cut-off is given here; in the data, active means inhibition above about 30%; inconclusive means no clear call, values can overlap the other calls; inactive means below that.

SMILES	Autofluor counter	BoNT-F LC inh	BoNT-A LC inh2	Anthrax LF inh2	SARS 3CLpro inh	CCHF vOTU inh
CC1CCCN(C(=O)C2CCN(c3nc(-c4ccccc4)nc4c3CCC4)CC2)C1 (stereo not given)	5255	-11	1	-3	-3	1
O=C(Nc1ccccc1F)C1CCN(C(=O)NCc2ccccc2)CC1	6323	-5	-2	-2	-1	-10
CCOC(=O)CSc1nc(-c2ccccc2)nc2ccc(F)cc12	?	-15	?	?	-1	2
COc1ccc(C2C(=O)N(C3CCCCC3)CC(=O)N2Cc2ccc3c(c2)OCO3)cc1 (stereo not given)	15747	0	3	-2	5	0
CCOC(=O)c1ccc(N2N=C(C)/C(=C/C=C/c3ccco3)C2=O)cc1	22790*	-6	?	-5	3	-8
O=C1OCc2cc(NC(=O)C3CCCCC3)ccc21	20191*	-2	?	0	0	1
CC(C)CN1CN2Cc3ccccc3C2CS1(=O)=O (stereo not given)	/	/	/	/	/	10
COc1ccccc1C(=O)NCC(=O)NCCC(c1ccccc1)c1ccccc1	3767	-8	-1	0	/	13
Cc1ccsc1C(=O)OCc1nc2ccsc2c(=O)[nH]1	5451	10	5	3	/	-5
COc1ccc(/C(O)=C2/C(=O)C(=O)N(CCN(C)C)C2c2ccccc2)cc1Cl (stereo not given)	3324	-4	0	-4	4	5
COc1ccc(C(=O)Nc2nc3ccccc3[nH]2)cc1OC	21383*	-12	-4	-2	-2	2
CC1CCN(C(=O)c2ccc(S(=O)(=O)NCc3ccco3)cc2)CC1	5835	-5	0	-1	8	3
CCOC(=O)c1c(-c2cccs2)csc1NC(=O)CN(CC)CC	22950*	-1	-2	-6	5	22
C=C(C)CSc1nc2sc3c(c2c(=O)n1-c1ccccc1)CCN(C)C3	4836	9	37*	16	0	-30
CC(C)Cn1cc(C(=O)N2CCN(c3ccccn3)CC2)c2c3ccccc3n(C)c2c1=O	16320*	4	1	0	-1	-17
COC(=O)C1=C(C)NC(=O)CC1c1ccc(C(=O)OC)cc1 (stereo not given)	2913	1	0	2	3	0
COc1ccc(-c2nc(C#N)c(N3CCN(c4ccccc4)CC3)o2)cc1	5922	-13	-1	-13	-1	5
Cc1c(C)c2ccc(OCC(=O)NCCCn3ccnc3)cc2oc1=O	5102	-2	0	-2	-1	-8
CCOC(=O)CN1C(=O)C(Sc2nnc(-c3ccccc3OC)s2)CCc2ccccc21 (stereo not given)	/	/	/	/	-3	/
Cc1oc(-c2ccccc2F)nc1CN1CCC(C(=O)NCc2ccco2)CC1	19776*	1	?	2	-6	2
C/C(CC(=O)Nc1cccc2c1CCCC2)=N\NC(=O)c1ccccc1N	24027*	-4	?	-3	7	-8
Cc1ccc(S(=O)(=O)c2c(N)n(NC(=O)C3CC3)c3nc4ccccc4nc23)cc1	16643*	1	0	-4	3	-267
Cc1[nH]n(-c2ccccc2)c(=O)c1C1(C(F)(F)F)C(=O)N(c2ccccc2)C2=C1C(=O)CC(C)(C)C2 (stereo not given)	23155*	2	?	-2	-1	6
Cc1c(C(=O)N2CCN(S(=O)(=O)c3ccccc3)CC2)oc2ccccc12	7117	-9	-4	-2	/	2
CCn1nc(C)c(C(=O)Nc2cc(Oc3cc(C)cc(C)c3)cc([N+](=O)[O-])c2)c1C	22749*	1	?	-2	2	-6
SMILES	Autofluor counter	BoNT-F LC inh	BoNT-A LC inh2	Anthrax LF inh2	SARS 3CLpro inh	CCHF vOTU inh
O=c1nccc(N/N=C/c2ccccc2O)[nH]1	3615	1	-2	-8	-2	11
O=C(CSc1nnc(CNC(=O)c2ccccc2F)o1)Nc1cccc(C(F)(F)F)c1	4119	7	2	0	4	1
Oc1c(N=Nc2ccccn2)ccc2ccccc12	6158	-17	36*	12	-1	3
O=C(CSc1nnnn1-c1cccc2ccccc12)Nc1ccc(N2CCOCC2)c(Cl)c1	16201*	1	0	-7	0	-6
COc1cccc(N(CC(=O)NCC2CCCO2)C(=O)CNS(=O)(=O)c2ccccc2)c1 (stereo not given)	3735	-10	-1	-5	4	-4
Cn1c(=O)c2c(ncn2CC(=O)N(Cc2ccccc2)c2ccccn2)n(C)c1=O	23173*	-2	0	0	9	4
O=C(O)c1cccc(C(=O)O)c1S(=O)Cc1ccccc1 (stereo not given)	/	/	/	/	/	-8
